Assay results: the supplement of paper PMC10037445
In all, about 2,900 compounds were measured (“NF-kB SEAP reporter activity, fold change vs agonist alone”: median about 0.99, highest 2% from about 2.6 on). The full list was thinned out, with the highest values kept by preference.

How the values were obtained:
RAW-Dual [1] = test: NF-kB SEAP reporter activity, fold change vs agonist alone; cytotoxicity flag (confluency mask): not cytotoxic; higher = enhanced NF-kB activity
Procedure, shortened: (§1)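 Cytotoxic wells were those whose IncuCyte confluency was below 70% of agonist controls in both mask sets. The cells were RAW-Dual macrophages at 50,000 cells/well in DMEM on 384-well plates, dosed with 50 nL of library stock by pin tool, stimulated with a PRR agonist 1 h later, and kept at 37 °C, 5% CO2 for 20 hours. IRF and NF-κB reporter activity, as fold change over agonist-alone wells, came from supernatant read by QuantiLuc luminescence and QuantiBlue absorbance, respectively.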

RAW-Dual [2] = test: NF-kB SEAP reporter activity, fold change vs agonist alone; higher = enhanced NF-kB activity
Procedure, shortened: as §1

RAW-Dual [3] = test: NF-kB SEAP reporter activity, fold change vs agonist alone; cytotoxicity flag (confluency mask): cytotoxic (confluency <70% of control); higher = enhanced NF-kB activity
Procedure, shortened: as §1

[4] = agonist: ODN 1826 (TLR9) 0.5 ug/mL
[5] = agonist: Pam2CSK4 (TLR2/6) 0.1 ug/mL
[6] = agonist: Pam3CSK4 (TLR2/1) 0.1 ug/mL
[7] = library stock concentration (final ~1000-fold dilution): 10 mM, cytotoxicity flag (confluency mask): cytotoxic (confluency <70% of control), agonist: Imiquimod (TLR7) […]
[8] = library stock concentration (final ~1000-fold dilution): 10 mM, cytotoxicity flag (confluency mask): cytotoxic (confluency <70% of control), agonist: MPLA (TLR4) […]
[9] = library stock concentration (final ~1000-fold dilution): 10 mM, cytotoxicity flag (confluency mask): not cytotoxic, agonist: MPLA (TLR4) […]
[10] = library stock concentration (final ~1000-fold dilution): 10 mM, cytotoxicity flag (confluency mask): not cytotoxic, agonist: Imiquimod (TLR7) […]

## CCNC1CC(C)S(=O)(=O)c2sc(S(N)(=O)=O)cc21.Cl (configuration not stated) (library stock concentration (final ~1000-fold dilution): 10 mM water)
RAW-Dual [1]; agonist: LPS (TLR4) 0.1 ug/mL
  NF-kB SEAP reporter activity: 1.49
RAW-Dual [1]; [4]
  NF-kB SEAP reporter activity: 1.13
RAW-Dual [1]; [5]
  NF-kB SEAP reporter activity: 1.09
RAW-Dual [1]; [6]
  NF-kB SEAP reporter activity: 0.997

## CCNC1CC(C)S(=O)(=O)c2sc(S(N)(=O)=O)cc21.Cl (configuration not stated)
RAW-Dual [2]; library stock concentration (final ~1000-fold dilution): 10 mM water, cytotoxicity flag (confluency mask): not cytotoxic, agonist: Imiquimod (TLR7) […]
  NF-kB SEAP reporter activity: 0.908
RAW-Dual [2]; library stock concentration (final ~1000-fold dilution): 10 mM water, cytotoxicity flag (confluency mask): not cytotoxic, agonist: MPLA (TLR4) […]
  NF-kB SEAP reporter activity: 0.982

## CCc1ccc(OCc2ccccc2C(=O)Nc2ccc3nc(C)cc(N)c3c2)cc1.Cl
RAW-Dual [2]; [7]
  NF-kB SEAP reporter activity: 0.265
RAW-Dual [2]; [8]
  NF-kB SEAP reporter activity: 0.216

## CCc1ccc(OCc2ccccc2C(=O)Nc2ccc3nc(C)cc(N)c3c2)cc1.Cl (library stock concentration (final ~1000-fold dilution): 10 mM)
RAW-Dual [3]; agonist: LPS (TLR4) 0.1 ug/mL
  NF-kB SEAP reporter activity: 0.212
RAW-Dual [3]; [4]
  NF-kB SEAP reporter activity: 0.198
RAW-Dual [3]; [5]
  NF-kB SEAP reporter activity: 0.0939
RAW-Dual [3]; [6]
  NF-kB SEAP reporter activity: 0.336

## CCCN1CCCCC1C(=O)Nc1c(C)cccc1C (configuration not stated)
RAW-Dual [2]; [9]
  NF-kB SEAP reporter activity: 1.09

## CCCN1CCCCC1C(=O)Nc1c(C)cccc1C (configuration not stated) (library stock concentration (final ~1000-fold dilution): 10 mM)
RAW-Dual [1]; agonist: LPS (TLR4) 0.1 ug/mL
  NF-kB SEAP reporter activity: 1.03
RAW-Dual [1]; [4]
  NF-kB SEAP reporter activity: 1.03
RAW-Dual [1]; [5]
  NF-kB SEAP reporter activity: 0.952
RAW-Dual [1]; [6]
  NF-kB SEAP reporter activity: 1.06

## Cc1ccc(C(=O)N(CCCN)C(c2nc3cc(Cl)ccc3c(=O)n2Cc2ccccc2)C(C)C)cc1 (configuration not stated) (library stock concentration (final ~1000-fold dilution): 10 mM)
RAW-Dual [3]; agonist: LPS (TLR4) 0.1 ug/mL
  NF-kB SEAP reporter activity: 0.331
RAW-Dual [3]; [4]
  NF-kB SEAP reporter activity: 0.254
RAW-Dual [3]; [5]
  NF-kB SEAP reporter activity: 0.0886
RAW-Dual [3]; [6]
  NF-kB SEAP reporter activity: 0.27

## Cc1ccc(C(=O)N(CCCN)C(c2nc3cc(Cl)ccc3c(=O)n2Cc2ccccc2)C(C)C)cc1 (configuration not stated)
RAW-Dual [2]; [7]
  NF-kB SEAP reporter activity: 1.41
RAW-Dual [2]; [8]
  NF-kB SEAP reporter activity: 0.878

## COC1C(=O)C2(C)C(OC)CC3OCC3(OC(C)=O)C2C(OC(=O)c2ccccc2)C2(O)CC(OC(=O)C(O)C(NC(=O)OC(C)(C)C)c3ccccc3)C(C)=C1C2(C)C (configuration not stated)
RAW-Dual [2]; [10]
  NF-kB SEAP reporter activity: 1.57
RAW-Dual [2]; [9]
  NF-kB SEAP reporter activity: 1.25

## COC1C(=O)C2(C)C(OC)CC3OCC3(OC(C)=O)C2C(OC(=O)c2ccccc2)C2(O)CC(OC(=O)C(O)C(NC(=O)OC(C)(C)C)c3ccccc3)C(C)=C1C2(C)C (configuration not stated) (library stock concentration (final ~1000-fold dilution): 10 mM)
RAW-Dual [1]; agonist: LPS (TLR4) 0.1 ug/mL
  NF-kB SEAP reporter activity: 1.71
RAW-Dual [1]; [4]
  NF-kB SEAP reporter activity: 1.2
RAW-Dual [1]; [5]
  NF-kB SEAP reporter activity: 1.01
RAW-Dual [1]; [6]
  NF-kB SEAP reporter activity: 0.912

## O=C(NCc1cccc(O)c1)Nc1nc(-c2ccncc2)cs1 (library stock concentration (final ~1000-fold dilution): 10 mM)
RAW-Dual [1]; agonist: LPS (TLR4) 0.1 ug/mL
  NF-kB SEAP reporter activity: 1.01
RAW-Dual [1]; [4]
  NF-kB SEAP reporter activity: 1.21
RAW-Dual [1]; [5]
  NF-kB SEAP reporter activity: 1.24
RAW-Dual [1]; [6]
  NF-kB SEAP reporter activity: 1.88

## Cc1cccc(Nc2nc(-c3ccncc3)cs2)c1
RAW-Dual [2]; [10]
  NF-kB SEAP reporter activity: 1.89
RAW-Dual [2]; [9]
  NF-kB SEAP reporter activity: 2.08

## Cc1cccc(Nc2nc(-c3ccncc3)cs2)c1 (library stock concentration (final ~1000-fold dilution): 10 mM)
RAW-Dual [1]; agonist: LPS (TLR4) 0.1 ug/mL
  NF-kB SEAP reporter activity: 2.85
RAW-Dual [1]; [4]
  NF-kB SEAP reporter activity: 1.3
RAW-Dual [1]; [5]
  NF-kB SEAP reporter activity: 0.662
RAW-Dual [1]; [6]
  NF-kB SEAP reporter activity: 1

## Oc1ccc(Nc2nc(-c3ccc(Cl)cc3)cs2)cc1
RAW-Dual [2]; [10]
  NF-kB SEAP reporter activity: 0.665
RAW-Dual [2]; [9]
  NF-kB SEAP reporter activity: 0.836

## Oc1ccc(Nc2nc(-c3ccc(Cl)cc3)cs2)cc1 (library stock concentration (final ~1000-fold dilution): 10 mM)
RAW-Dual [1]; agonist: LPS (TLR4) 0.1 ug/mL
  NF-kB SEAP reporter activity: 0.311
RAW-Dual [1]; [4]
  NF-kB SEAP reporter activity: 0.27
RAW-Dual [1]; [5]
  NF-kB SEAP reporter activity: 0.227
RAW-Dual [1]; [6]
  NF-kB SEAP reporter activity: 0.157

## O=C(NCc1cccc(O)c1)Nc1nc(-c2ccncc2)cs1
RAW-Dual [2]; [10]
  NF-kB SEAP reporter activity: 1.3
RAW-Dual [2]; [9]
  NF-kB SEAP reporter activity: 1.45

## CCCOc1ccc(S(=O)(=O)NCCC2CCCN2C)cc1-c1nc(=O)c2c([nH]1)c(CCC)nn2C (configuration not stated) (library stock concentration (final ~1000-fold dilution): 10 mM)
RAW-Dual [1]; agonist: LPS (TLR4) 0.1 ug/mL
  NF-kB SEAP reporter activity: 1.02
RAW-Dual [1]; [4]
  NF-kB SEAP reporter activity: 0.517
RAW-Dual [1]; [5]
  NF-kB SEAP reporter activity: 0.99
RAW-Dual [1]; [6]
  NF-kB SEAP reporter activity: 1.14

## CCCOc1ccc(S(=O)(=O)NCCC2CCCN2C)cc1-c1nc(=O)c2c([nH]1)c(CCC)nn2C (configuration not stated)
RAW-Dual [2]; [10]
  NF-kB SEAP reporter activity: 1.42
RAW-Dual [2]; [9]
  NF-kB SEAP reporter activity: 1.28

## COc1cc(F)c(F)c(Nc2ccc(I)cc2F)c1NS(=O)(=O)C1(CC(O)CO)CC1 (configuration not stated) (library stock concentration (final ~1000-fold dilution): 10 mM)
RAW-Dual [1]; agonist: LPS (TLR4) 0.1 ug/mL
  NF-kB SEAP reporter activity: 1.01
RAW-Dual [1]; [4]
  NF-kB SEAP reporter activity: 0.915
RAW-Dual [1]; [5]
  NF-kB SEAP reporter activity: 0.342
RAW-Dual [1]; [6]
  NF-kB SEAP reporter activity: 0.427

## COc1cc(F)c(F)c(Nc2ccc(I)cc2F)c1NS(=O)(=O)C1(CC(O)CO)CC1 (configuration not stated)
RAW-Dual [2]; [10]
  NF-kB SEAP reporter activity: 0.885
RAW-Dual [2]; [9]
  NF-kB SEAP reporter activity: 0.968

## Cl.Cl.Fc1ccc(C(c2ccc(F)cc2)N2CCN(C/C=C/c3ccccc3)CC2)cc1
RAW-Dual [2]; [10]
  NF-kB SEAP reporter activity: 1.99
RAW-Dual [2]; [9]
  NF-kB SEAP reporter activity: 1.65

## Cl.Cl.Fc1ccc(C(c2ccc(F)cc2)N2CCN(C/C=C/c3ccccc3)CC2)cc1 (library stock concentration (final ~1000-fold dilution): 10 mM)
RAW-Dual [1]; agonist: LPS (TLR4) 0.1 ug/mL
  NF-kB SEAP reporter activity: 2.45
RAW-Dual [1]; [4]
  NF-kB SEAP reporter activity: 1.44
RAW-Dual [1]; [5]
  NF-kB SEAP reporter activity: 0.829
RAW-Dual [1]; [6]
  NF-kB SEAP reporter activity: 1.09

## COC12C(COC(N)=O)C3=C(C(=O)C(C)=C(N)C3=O)N1CC1NC12 (configuration not stated) (library stock concentration (final ~1000-fold dilution): 10 mM)
RAW-Dual [1]; agonist: LPS (TLR4) 0.1 ug/mL
  NF-kB SEAP reporter activity: 2.79
RAW-Dual [1]; [4]
  NF-kB SEAP reporter activity: 2.71
RAW-Dual [1]; [5]
  NF-kB SEAP reporter activity: 1.89
RAW-Dual [1]; [6]
  NF-kB SEAP reporter activity: 3.31

## COC12C(COC(N)=O)C3=C(C(=O)C(C)=C(N)C3=O)N1CC1NC12 (configuration not stated)
RAW-Dual [2]; [10]
  NF-kB SEAP reporter activity: 1.82
RAW-Dual [2]; [9]
  NF-kB SEAP reporter activity: 1.79

## CCN(CC)CCNC(=O)c1c(C)[nH]c(/C=C2/C(=O)Nc3ccc(-c4csc(-c5ccccc5)n4)cc32)c1C
RAW-Dual [2]; [7]
  NF-kB SEAP reporter activity: 1.35
RAW-Dual [2]; [8]
  NF-kB SEAP reporter activity: 1.55

## CCN(CC)CCNC(=O)c1c(C)[nH]c(/C=C2/C(=O)Nc3ccc(-c4csc(-c5ccccc5)n4)cc32)c1C (library stock concentration (final ~1000-fold dilution): 10 mM)
RAW-Dual [3]; agonist: LPS (TLR4) 0.1 ug/mL
  NF-kB SEAP reporter activity: 0.882
RAW-Dual [3]; [4]
  NF-kB SEAP reporter activity: 0.397
RAW-Dual [3]; [5]
  NF-kB SEAP reporter activity: 0.37
RAW-Dual [3]; [6]
  NF-kB SEAP reporter activity: 0.645
